# High-throughput results as filed in PubChem.
# MEKK2mut PB1 HTS – signal of MEK5 binding to mutant human MEKK2 PB1 domain; bead flow cytometry, Alexa488-MEK5 binding to MEKK2 mutant; AID 1530; percent response, % at 10 µM; 290,000 compounds, 0.35% hits; in the data active means percent response above about 24%, passing the limit was not always enough
# CHT block – inhibitors of human choline transporter CHT; CHT-expressing cells, membrane potential dye, choline response; hits give low values; 310,000 compounds, 0.86% hits; AID 488975; B-score at 10 µM;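 active means B-score over 3 SD under the library average, and starting fluorescence ratio not unusually high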;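 further: choline stimulus applied at its EC90 after an EC20 pre-addition; B-score computed on integrated fluorescence ratio after choline addition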
# Target sequence (Q9GZV3 whole entry, looked up): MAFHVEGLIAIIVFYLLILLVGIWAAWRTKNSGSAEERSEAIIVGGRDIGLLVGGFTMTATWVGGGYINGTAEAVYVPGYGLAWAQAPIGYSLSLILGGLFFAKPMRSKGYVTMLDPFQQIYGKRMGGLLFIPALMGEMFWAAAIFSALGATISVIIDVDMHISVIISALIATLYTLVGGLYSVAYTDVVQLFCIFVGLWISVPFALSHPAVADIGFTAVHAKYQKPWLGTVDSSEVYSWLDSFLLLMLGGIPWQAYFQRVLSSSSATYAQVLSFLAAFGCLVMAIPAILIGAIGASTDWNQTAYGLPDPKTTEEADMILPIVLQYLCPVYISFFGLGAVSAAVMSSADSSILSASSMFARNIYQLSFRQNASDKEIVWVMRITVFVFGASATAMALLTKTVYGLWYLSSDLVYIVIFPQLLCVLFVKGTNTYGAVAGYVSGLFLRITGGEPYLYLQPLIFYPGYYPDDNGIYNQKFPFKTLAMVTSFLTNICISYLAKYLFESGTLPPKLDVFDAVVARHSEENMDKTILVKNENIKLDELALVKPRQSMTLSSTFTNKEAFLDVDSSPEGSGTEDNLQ
# CHT PAM – human CHT allosteric activation. Q9GZV3. CHT-expressing cells, membrane potential dye, choline EC20; hits give high values; LV-AA mutant CHT in HEK293 cells. B-score at 10 µM. 310,000 compounds, 0.49% hits. AID 488977;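 active means initial fluorescence not abnormally high and integrated response B-score, plate-corrected, over 3 SD above library mean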
# MEKK2 WT-MEK5 – raises or lowers MEK5 binding to wildtype human MEKK2 PB1 domain. Q9Y2U5. bead flow cytometry, Alexa488-MEK5 binding to MEKK2 WT; actives lie on both sides. binding response (% of control), % at 10 µM. 290,000 compounds, 1.1% hits. AID 1531; in the data active means binding response below about 67% or above about 130%
# SUMO Mot1 rescue – SUMOylation pathway inhibition by Mot1-301 growth rescue; S. cerevisiae Mot1-301 growth rescue, ATP luminescence, 38.5C; percent above DMSO median, 100 means doubled; growth rescue, % at 18.8 µM; 320,000 compounds, 1% hits;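 active means every valid replicate shows activation above 250% relative to neutral control wells; inactive means the rest, any valid replicate at or below 250%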;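 further: OY570 slx delta 5 strain wells were the positive control but not used for scaling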
# MEKK3 PB1 HTS – MEKK3-MEK5 PB1 interaction, increase or decrease; AID 1529; bead-based flow cytometry, Alexa488-MEK5 binding to MEKK3; actives lie on both sides; 0 = blocked by unlabeled MEK5, 100 = vehicle; 290,000 compounds, 1.4% hits; binding response (% of control), % at 10 µM;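 active means binding response more than 3 SD above or below the average of its plate-row segment, actives on both sides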;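 further: Alexa488 bead fluorescence after subtracting the streptavidin-only scavenger bead signal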
# MEKK2wt confirm – raises or lowers MEK5 binding to wildtype human MEKK2, retest. shares compounds with MEKK3 PB1 HTS. bead flow cytometry, Alexa488-MEK5 binding to MEKK2 WT; actives lie on both sides. binding response (% of control), % at 10 µM. 5,900 compounds, 2.4% hits. AID 1892; in the data active means binding response below about 16% or above about 210%; inactive means in between
# MEKK2mut confirm – signal of MEK5 binding to mutant human MEKK2, retest; 5,900 compounds, 2% hits; shares compounds with MEKK3 PB1 HTS; bead flow cytometry, Alexa488-MEK5 binding to MEKK2 mutant; percent response, % at 10 µM; in the data active means percent response mostly above about 71%, no sharp cut-off; inactive means mostly below about 38%;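 further: higher means compound restores mutant binding toward wildtype level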
# MEKK3 confirm – MEKK3-MEK5 PB1 inhibition, single concentration confirmation. shares compounds with MEKK3 PB1 HTS. bead flow cytometry, Alexa488-MEK5 binding to MEKK3; hits give low values. 5,900 compounds, 1.8% hits. AID 1894. binding response (% of control), % at 10 µM;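 active means binding response below 72% of control, or above a set upper limit, though filed actives all read lower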;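 further: 100% = DMSO only wells and 0% = binding blocked by excess unlabeled MEK5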
# Numbers without * were called inactive; i = inactive; . = no result shown; [ ] = another dose, or the depositor's remark. Hits are enriched below; roughly 4.1% of the tested compounds scored in any of these assays.
SMILES,MEKK2mut PB1 HTS,CHT block,CHT PAM,MEKK2 WT-MEK5,SUMO Mot1 rescue,MEKK3 PB1 HTS,MEKK2wt confirm,MEKK2mut confirm,MEKK3 confirm
CCN(CC)CCN(C(=O)c1ccc(S(=O)(=O)N2CCCC2)cc1)c1nc2cc(C)cc(C)c2s1,21.0,i,i,142.0*,-16.5,105.0,135.0,12.0,101.0
COc1cc(NS(=O)(=O)c2ccc(NC(=S)NC(=O)C(C)(C)C)cc2)nc(OC)n1,-23.0,i,i,51.0,-6.0,38.0*[inhibitor],98.0,0.0,105.0
COc1cccc(C(=O)NCc2ccc3[nH]c(C)cc3c2)c1,-6.0,i,i,-6.0*,11.7,61.0*[inhibitor],77.0,-7.0,77.0
CC1CCC(NC(=O)CN2C(=O)c3cccnc3Oc3ccc(Cl)cc32)CC1 (centres undefined),-4.0,i,i,100.0,-17.0,100.0,.,.,.
COc1ccc(CCNC(=O)c2cc(C)oc2C)cc1,13.0,i,i,104.0,-7.9,105.0,.,.,.
Cc1nn(Cc2ccc(F)cc2)c(Cl)c1/C=N/NC(=O)c1ccccc1,-2.0,i,i,98.0,9.5,101.0,.,.,.
CS(=O)(=O)c1ccc(Cl)c(NC(=O)COC(=O)CNC(=O)c2ccc3ccccc3c2)c1,.,i,i,.,7.2,.,.,.,.
O=C(NC1CC1)C1=C[C@@H](c2ccc(C(F)(F)F)cc2)C[C@@H](OCc2ccc(CO)cc2)O1,1.0,i,i,104.0,-16.4,105.0,.,.,.
CCN(CC)c1ccc(NC(=O)c2cncc(Br)c2)cc1,7.0,i,i,108.0,-7.3,103.0,.,.,.
Cc1occc1-c1nnc(SCC(=O)c2ccc(F)cc2)o1,-16.0,i,i,56.0,2.5,48.0*[inhibitor],103.0,1.0,105.0
Cn1c(=O)c(C(=O)NCCc2ccc(Cl)cc2)c(O)c2ccccc21,2.0,i,i,102.0,5.6,97.0,.,.,.
Clc1ccccc1OCCN1CCC(Cc2ccccc2)CC1,5.0,i,i,121.0,-15.0,100.0,.,.,.
CCCN1C2CCCC1CC(NC(=O)NC1CCCCC1)C2 (centres undefined),-14.0,i,i,2.0*[inhibitor],-6.9,2.0*[inhibitor],101.0,2.0,100.0
CC(C)(C)c1cnnn1-c1ccc(NC(=O)c2ccc(Br)o2)cc1,-41.0,i,i,0.0*[inhibitor],71.9,1.0*[inhibitor],102.0,-1.0,104.0
CN1CCN(c2ccc(NC(=O)CSc3nnnn3-c3ccccc3Cl)cc2)CC1,1.0,i,i,108.0,-5.2,100.0,.,.,.
Oc1[nH]c2ccccc2c1C1=NCCCC1,8.0,i,i,106.0,284.5,91.0,.,.,.
CC(=O)OCc1ccccc1Sc1ccccc1C(=O)NCc1ccccc1,-10.0,i,i,93.0,4.4,96.0,.,.,.
CNC(=S)NCc1ccc(OC)cc1,-1.0,i,i,94.0,13.9,55.0*[inhibitor],104.0,-1.0,101.0
Cc1ccc2c(c1)N(Cc1ccncc1)C(=O)C(C)O2 (centres undefined),2.0,i,i,106.0,-12.3,98.0,.,.,.
CCn1c(/C=C/c2cc[n+](C)cc2)nc2ccccc21,1.0,i,i,100.0,-12.5,102.0,.,.,.
CCN(C(=O)c1cn(C)c(=O)c2cc(OC)c(OC)cc12)c1ccccc1C,2.0,i,i,101.0,16.4,100.0,.,.,.
O=C(NCC1CCN(Cc2ccccc2F)CC1)Nc1cc(F)ccc1F,4.0,i,i,115.0,-15.8,110.0,.,.,.
COc1ccc(Nc2nc(-c3cccc([N+](=O)[O-])c3)nc3ccccc23)cc1,3.0,i,i,141.0*,-7.5,126.0,107.0,-1.0,102.0
CC(OC(=O)c1ccc(NC(=O)CC#N)cc1)C(=O)Nc1nc(-c2ccccc2)cs1 (centres undefined),.,i,i,.,-6.0,.,.,.,.
NC(=NCCCCCCN=C(N)/N=C(\N)Nc1ccc(Cl)cc1)/N=C(\N)Nc1ccc(Cl)cc1,96.0*,i,i,345.0*,-68.0,113.0,268.0*,121.0*,113.0
SMILES,MEKK2mut PB1 HTS,CHT block,CHT PAM,MEKK2 WT-MEK5,SUMO Mot1 rescue,MEKK3 PB1 HTS,MEKK2wt confirm,MEKK2mut confirm,MEKK3 confirm
Cn1c(=O)c2c(nc(NCC3CCCC(CN)C3)n2Cc2ccc(Cl)cc2Cl)n(C)c1=O (centres undefined),30.0*,i,i,141.0*,-3.7,104.0,185.0,48.0,109.0
COc1ccc(C(=O)Nc2ccc(N3CCCCCC3)cc2)cc1S(=O)(=O)N1CCOCC1,.,.,.,.,-8.7,.,.,.,.
CCN1CCN(Cc2ccc(NC(=O)c3ccc(C)c(/C=C/c4cnc(Nc5cc(N6CCNCC6)nc(C)n5)cn4)c3)cc2C(F)(F)F)CC1,205.0*,i,i,401.0*,-17.2,114.0,280.0*,169.0*,118.0
Cc1nn(CCC(N)=S)c2nc(-c3cccs3)cc(C(F)(F)F)c12,0.0,i,i,104.0,1.6,151.0*,105.0,8.0,104.0
COc1ccc(-c2csc(NC(=O)CN3C(=O)CCC3=O)n2)c(OC)c1,1.0,i,i,111.0,18.3,142.0*,97.0,-4.0,95.0
CCN(CC)S(=O)(=O)c1cc(C)c(C)cc1Br,-4.0,i,i,71.0*[inhibitor],337.3,61.0*[inhibitor],103.0,3.0,103.0
CCOc1cc(/C=N/N=C(N)N)ccc1OCc1ccc(Cl)cc1,6.0,i,i,149.0*,12.5,104.0,202.0,63.0,109.0
Cc1cnc(C(=O)Nc2ccccc2F)cn1,-19.0,i,i,1.0*[inhibitor],2.3,2.0*[inhibitor],105.0,3.0,102.0
O=C(Nc1ccc2c(c1)OCO2)O[C@@H]1C[C@H]2CCC(=O)N3CC[C@@H](C1)[C@@H]23,2.0,i,i,104.0,10.1,101.0,.,.,.
c1csc(-c2cn3ccc4ccccc4c3n2)c1,-18.0,i,i,7.0*[inhibitor],88.8,6.0*[inhibitor],105.0,7.0,108.0
CN1CCN(c2ncccc2S(=O)(=O)N2CCCCC2)CC1,-2.0,i,i,1.0*[inhibitor],-7.1,1.0*[inhibitor],98.0,-3.0,101.0
